High-throughput results: PubChem, National Center for Advancing Translational Sciences (NCATS)
Only some compounds are listed: those with a hit (about 0.92% of all), similar ones and a draw of the others.
FEN1 inhibitor: human FEN1 inhibition; P39748; Recombinant FEN1 flap cleavage, fluorescence, 15 min; Potency, µM (titrated, usually from 114 µM), without a hit: top-dose activity change, negative = inhibition, usual class: inhibitors; actives 0.35% (n = 390,000); AID 588795; also: nearly all actives have a fitted effect of over 65% in size
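FEN1 at 10 nM, compound pretreatment for 15 min (room temperature), 50 nM final substrate to initiate; endpoint reads at 0 and 15 min; DMSO-only plates used as vehicle background.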
BLM helicase inh: Bloom syndrome helicase (human) inhibition; recombinant BLM DNA unwinding, fluorescence dequenching; actives 0.2% (n = 350,000); AID 2528; Potency, µM (titrated, usually from 56.1 µM), for inactives: at the top dose activity change, negative = inhibition, hits mostly inhibitors;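 also: plate controls were vehicle for no effect and no enzyme for full effect; nearly all actives have a fitted effect of over 35% in size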
TDP1 block: inhibitors of human tyrosyl-DNA phosphodiesterase TDP1 | Q9NUW8 | recombinant TDP1, AlphaScreen DNA substrate cleavage | Potency, µM (titrated, usually from 130 µM), for the others: at the highest dose activity change, negative = inhibition, most hits filed as inhibitors | actives 0.28% (n = 350,000) | AID 485290; also: nearly all actives have a fitted effect of over 40% in size
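Signal: AlphaScreen proximity between streptavidin donor and anti-FITC acceptor beads on intact substrate. Reaction: Tdp1 1 nM, substrate 15 nM final, 5 min RT after 15 min compound preincubation.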
RECQ1 inh-1: blocks DNA unwinding by human RECQ1; actives 0.54% (n = 240,000); RECQ1 DNA unwinding, red fluorescence kinetic read; P46063; Potency, µM (series often up to 57.3 µM), without a hit: at the top dose activity, negative = inhibition, most hits filed as inhibitors;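 also: plate controls were vehicle for no effect and no enzyme for full effect; nearly all actives have a fitted effect of over 30% in size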
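RECQ1T1 50 nM; forked duplex (20 bp + 30-nt ss tails) 200 nM, ATP 2 mM final; pH 8.0, 2 mM MgCl2, 2.5 ug/ml poly(dI-dC); 15 min compound preincubation; discontinuous kinetic read over 2 h at RT.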
APEX1 inh: APE1 (human) endonuclease inhibition; P27695; recombinant APE1, TAMRA/BHQ-2 abasic DNA cleavage fluorescence; Potency, µM (series often up to 65.8 µM), for the others: at the highest dose activity change, negative = inhibition, most hits filed as inhibitors; actives 0.35% (n = 350,000); AID 2517;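 also: plate controls were vehicle for no effect and reference inhibitor for full effect; nearly all actives have a fitted effect of over 55% in size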
Target sequence (P27695 whole entry, looked up): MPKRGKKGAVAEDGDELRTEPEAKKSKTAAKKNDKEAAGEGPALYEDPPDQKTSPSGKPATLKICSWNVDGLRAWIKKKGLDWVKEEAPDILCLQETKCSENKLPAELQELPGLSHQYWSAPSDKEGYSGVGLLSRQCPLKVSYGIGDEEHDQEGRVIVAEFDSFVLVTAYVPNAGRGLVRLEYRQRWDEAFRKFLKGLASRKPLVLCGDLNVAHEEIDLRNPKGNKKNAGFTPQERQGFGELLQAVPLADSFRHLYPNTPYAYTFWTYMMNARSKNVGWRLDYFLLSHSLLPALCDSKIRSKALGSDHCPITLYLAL
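APE1 at 0.75 nM preincubated 15 min at room temperature with compound. Reaction then started with 50 nM double-stranded THF-abasic substrate labelled with TAMRA/BHQ-2, and 525/598 nm fluorescence read kinetically. Activity taken as third-minus-first read difference, normalized to DMSO and NSC13755 controls.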
RECQ1 inh conf: confirmation of human RECQ1 helicase inhibitors; shares compounds with RECQ1 inh-1; RECQ1 helicase DNA unwinding, fluorescence; Potency, µM (doses to about 229 µM), without a hit: at the top dose activity change, negative = inhibition, usual class: inhibitors; actives 28% (n = 610); AID 2708; also: nearly all actives have a fitted effect of over 45% in size
RECQ1 ADP FP: displaces ADP in a fluorescence polarization counter-screen for RECQ1 hits; shares compounds with RECQ1 inh-1; ADP fluorescence polarization displacement counterscreen; Potency, µM (series often up to 228 µM), for the others: top-dose activity change, negative = inhibition, most hits filed as inhibitors; actives 27% (n = 530); AID 2711; also: nearly all actives have a fitted effect of over 45% in size
RECQ1 inh-2: blocks human RECQ1 DNA unwinding | shares compounds with RECQ1 inh-1 | recombinant RECQ1 DNA unwinding, red fluorescence | Potency, µM (top dose mostly 119 µM), for inactives: at the highest dose activity, negative = inhibition, most hits filed as inhibitors | actives 15% (n = 1,100) | AID 504841; also: nearly all actives have a fitted effect of over 50% in size
Active calls of the source: *; i = inactive; ? = inconclusive; / = no result shown; [ ] = another dose, or the depositor's remark. Calls follow the shape of the dose curve; as a rule, active = well fitted curve in the direction sought with a large enough effect; inconclusive = small, poorly fitted or top-dose-only effect, or another doubt; inactive = no such curve, though single readings can be large; an effect the other way counts as inactive or inconclusive. Unless noted, % is scaled to controls: 0 for no effect and ±100 for the full control effect; potency is read from the fitted curve at half-maximal effect.

SMILES	FEN1 inhibitor	BLM helicase inh	TDP1 block	RECQ1 inh-1	APEX1 inh	RECQ1 inh-2	others
COC(=O)c1cc(F)c(S(=O)(=O)N2CCN(S(=O)(=O)c3ccc4c(c3)OCCO4)CC2)cc1F	/	/	0.3%	/	/	/
COc1cccc(C(=O)Nc2cccc(OCc3cc(=O)n4cccc(C)c4n3)c2)c1	16.2%	-10.3%	2.7%	/	/	/
CCCc1cc(=O)oc2c(CN3CCCC3)c(O)ccc12	-0.9%	-1.2%	-2.1%	-9.1%	-2.2%	/
COc1ccccc1NC(=O)CSc1nc(O)cc(=O)n1-c1ccccc1OC	-1.9%	-2.4%	-2.0%	-3.7%	0.6%	/
CCNc1ncc2nc(-c3cc(F)cc(F)c3)c(=O)n(CCc3ccccc3)c2n1	/	-8.6%	/	?	?	15.8µM*
O=C(NC(Cc1c[nH]c2ccccc12)C(=O)O)/C(=C/c1ccc2c(c1)OCO2)NC(=O)c1ccccc1 (configuration not stated)	-1.4%	-0.6%	0.0%	-4.8%	-5.4%	/	RECQ1 inh conf=3.8%;RECQ1 ADP FP=?
CCOc1ccccc1CNC(=O)CCCN1C(=O)COc2ccc(C)cc21	-15.8%	-2.0%	-7.6%	/	/	/
O=C(O)c1[nH]c2ccccc2c1C(c1ccccc1)c1c(C(=O)O)[nH]c2ccccc12	-3.9%	6.3%	/	/	48.5%	/
COc1ccc(C2c3c(N)nc(CCCc4ccccc4)nc3Oc3ccc4ccccc4c32)cc1OC (configuration not stated)	/	/	1.4%	/	/	/
COCCNC(=O)c1onc(CSc2cc(C)cc(C)c2)c1C(=O)O	20.9%	-2.5%	4.1%	i	0.6%	/	RECQ1 inh conf=-0.2%;RECQ1 ADP FP=1.0%
CC(C)(C)OC(=O)NCc1nnc(-c2cc3ccccc3[nH]2)o1	/	/	-0.1%	/	/	/
COc1ccc(-c2cc(=O)c3cc(O)ccc3o2)cc1	-19.4%	0.1%	5.1%	?	1.2%	-17.8%
Cc1ccc(C(=O)Nc2ccccc2C(=O)NC(Cc2c[nH]c3ccccc23)C(=O)O)cc1 (configuration not stated)	-13.0%	-1.5%	6.0%	i	-3.5%	/	RECQ1 inh conf=14.0%;RECQ1 ADP FP=-12.0%
COc1cccc(C2c3c(ncn(-c4ccccc4-c4ccccc4)c3=N)Oc3ccc4ccccc4c32)c1 (configuration not stated)	/	/	1.4%	/	/	/
CC(CNC(=O)c1cc2cc(S(=O)(=O)N3CCCCC3)ccc2n1C)c1ccccc1 (configuration not stated)	0.2%	-7.5%	2.7%	/	/	/
COCCCNC(=O)c1ccc2c3c(onc13)-c1ccccc1C2=O	44.7µM*	-6.5%	7.5%	12.6µM*	?	50.1µM*
Cc1cccc(N2CCN(C(=O)c3ccccc3NC(=O)C3CC=CCC3C(=O)O)CC2)c1 (configuration not stated)	3.9%	-1.1%	3.5%	i	-4.4%	/	RECQ1 inh conf=11.7%;RECQ1 ADP FP=-5.9%
N#Cc1ccccc1NC(=O)C(=O)NCC(c1cccnc1)N1CCc2ccccc21 (configuration not stated)	6.2%	1.8%	3.9%	/	/	/
c1ccc(C2CN3CCSC3=N2)cc1 (configuration not stated)	-11.6%	-1.7%	8.0%	-6.0%	-3.0%	/
Cc1ccc(-n2c(Cc3cccn3C)nnc2SCC(=O)N2CCc3ccccc32)cc1	-17.1%	-16.7%	9.9%	0.224µM*	8.8%	-9.4%	RECQ1 inh conf=17.0%[114 µM];RECQ1 ADP FP=13.7%[91.9 µM]
CC(=O)Oc1ccc(C(=O)[C@H]2[C@H]3C(=O)N(c4ccc5ccccc5c4)C(=O)[C@H]3[C@@H]3C=CC=NN32)cc1	9.7%	-10.6%	1.4%	31.6µM*	12.8%	?
Cc1ccc2sc(C)[n+](CCCS(=O)(=O)[O-])c2c1	-1.9%	-4.3%	-10.3%	3.55µM*	-2.9%	/	RECQ1 inh conf=9.4%[114 µM];RECQ1 ADP FP=8.0%[91.9 µM]
COC(=O)C(C)N1C(=O)S/C(=C\c2ccc(-c3ccc(C(=O)O)cc3C)o2)C1=O (configuration not stated)	?	-3.9%	/	/	-7.8%	/
CC(=O)N1CCCc2cc(S(=O)(=O)N3CCCCC3)ccc21	15.4%	2.1%	5.5%	/	/	/
